40 compounds from PubChem BioAssay (Tox21) can be followed below.

Each structure is given as a SMILES string. Results filed as inconclusive are left out. A call without a number means that no potency is given here. Calls of active or inactive are those of the source. Calls follow the shape of the dose curve; as a rule, active = well fitted cell-killing curve with a large enough effect in the repeat runs; inconclusive = weak or mixed curves, or effect the other way; inactive = no such curve, though single readings can be large or run the other way.

This assay can be described thus: qHTS assay for small molecule activators of the heat shock response signaling pathway - cell viability counter screen (AID 743209). Also: nearly all actives have a fitted effect of over 50% in size. Particulars: HSE-bla HeLa viability, CellTiter-Glo luminescence, 5 h; series mostly up to 62.6 µM. An excerpt:
U.S. Tox21 Program National Center for Advancing Translational Sciences [NCATS] NIH Chemical Genomics Center [NCGC] U.S. Environmental Protection Agency [EPA] National Institutes of Environmental Health Sciences [NIEHS] National Toxicology Program [NTP] U.S. Food and Drug Administration [FDA] Tox21 Assay Overview: Various chemicals, environmental and physiological stress conditions may lead to the activation of heat shock response/ unfolded protein response (HSR/UPR). There are three heat shock transcription factors (HSFs) (HSF-1, -2, and -4) mediating transcriptional regulation of the human HSR. To identify the compounds that activate HSR signaling, HSE-bla HeLa cell line (Invitrogen, Carlsbad, CA, USA) containing a beta-lactamase reporter gene under the control of the heat shock response elements was used to screen Tox21 10K compound library. The cytotoxicity of the Tox21 compound library against the HSE-bla HeLa cell line was tested in parallel by measuring the cell viability using CellTiter-Glo assay (Promega, Madison, WI) in the same wells.
Tox21 Assay Protocol Summary: The CellSensor HSE-bla HeLa cells (Invitrogen, Carlsbad, CA, USA) were dispensed at 1500 cells/6uL/well into 1536-well black wall/clear bottom plates using a Multidrop combi (Thermo Fisher Scientific, Waltham, MA) dispenser. After the assay plates were incubated at 37 C and 5% CO2 overnight, 23 nL of compounds dissolved in DMSO, positive controls or DMSO only was transferred to the assay plate by a Pintool station (Kalypsys, San Diego, CA). The plates were incubated at 37 C for 5 h. After 1 uL of LiveBLAzerTM B/G FRET substrate was added using a Flying Reagent Dispenser (FRD, Beckman Coulter, Indianapolis, IN, USA), the plates were incubated at room temperature for 2.5 h, and fluorescence intensity was measured by an Envision plate reader (PerkinElmer, Shelton, CT). For cell viability readout that measures cytotoxicity, 3 ul/well of CellTiter-Glo reagent was added into the assay plates using a FRD. After 30 min incubation at room temperature, the luminescence intensity in the plates was measured using a ViewLux (PerkinElmer) plate reader.
For `C[N+](C)(C)CCO`, the Potency entry was “inactive”.

In the case of `Cc1cccc(Nc2ccccc2C(=O)O)c1C`, the Potency entry was “inactive”.

Turning to `O=Cc1ccccc1C=O`, the Potency entry was “inactive”.

Turning to `C=C[C@H]1CN2CC[C@H]1C[C@@H]2[C@@H](O)c1ccnc2ccc(OC)cc12`, the Potency entry was “inactive”.

For `CC(=O)[C@H]1CC[C@H]2[C@@H]3CC=C4C[C@@H](O)CC[C@]4(C)[C@H]3CC[C@]12C`, the Potency result was “inactive”.

As to `c1ccc2ncccc2c1`, the Potency entry is “inactive”.

Regarding `Cc1ccc(S(=O)(=O)NCl)cc1`, the Potency entry is “inactive”.

Take `OC[C@H]1O[C@@H]2O[C@H]3[C@H](O)[C@@H](O)[C@@H](O[C@H]4[C@H](O)[C@@H](O)[C@@H](O[C@H]5[C@H](O)[C@@H](O)[C@@H](O[C@H]6[C@H](O)[C@@H](O)[C@@H](O[C@H]7[C@H](O)[C@@H](O)[C@@H](O[C@H]1[C@H](O)[C@H]2O)O[C@@H]7CO)O[C@@H]6CO)O[C@@H]5CO)O[C@@H]4CO)O[C@@H]3CO`: the Potency entry is “inactive”.

For the compound `C=C1C[C@H]2[C@@H]3C=C(C)C4=CC(=O)CC[C@]4(C)[C@H]3CC[C@]2(C)[C@@]1(OC(C)=O)C(C)=O`, the Potency entry was “inactive”.

With `C=CN1CCCC1=O`, the Potency entry was “inactive”.

As for `CCCCCC1C(=O)CCC1CC(=O)OC` (stereo not given), the Potency entry was “inactive”.

As for `CNC[C@H](O)c1ccc(O)c(O)c1`, the Potency result is “inactive”.

Take `FC(F)(F)C(Cl)Br` (stereo not given): the Potency entry is “inactive”.

As for `CN(Cc1cnc2nc(N)nc(N)c2n1)c1ccc(C(=O)N[C@@H](CCC(=O)O)C(=O)O)cc1`, the Potency result is “inactive”.

As for `O=C1CCc2ccccc2O1`, the Potency entry was “inactive”.

In the case of `Cc1ccc(/C(=C\CN2CCCC2)c2ccccn2)cc1`, the Potency entry was “inactive”.

Consider `C[C@]12C=CC(=O)C=C1CC[C@H]1[C@@H]3C[C@@H](O)[C@](O)(C(=O)CO)[C@@]3(C)C[C@H](O)[C@@]12F`, for which the Potency result is “inactive”.

Consider `CCC/C=C/C=O`, for which the Potency entry is “inactive”.

For the compound `CCCCCCOCCOCCO`, the Potency entry is “inactive”.

As to `C[C@]12CC[C@@H]3c4ccc(O)cc4CC[C@H]3[C@@H]1CC[C@@H]2O`, the Potency result was “inactive”.

With `c1ccc2c(c1)[nH]c1ccccc12`, the Potency result is “inactive”.

With `COC(=O)C(C)Oc1ccc(Oc2ncc(C(F)(F)F)cc2Cl)cc1` (stereo not given), the Potency result is “inactive”.

Take `CCC(Cc1c(I)cc(I)c(N)c1I)C(=O)O` (stereo not given): the Potency result was “inactive”.

As for `Oc1c(Cl)ccc(Cl)c1Cl`, the Potency result was “inactive”.

On to `O=C(O)c1cc(=O)[nH]c(=O)[nH]1`, for which the Potency entry is “inactive”.

Take `Nc1ccc(N)c(Cl)c1`: the Potency result is “inactive”.

Regarding `O=C(CCCN1CCC(O)(c2ccc(Cl)cc2)CC1)c1ccc(F)cc1`, the Potency entry is “inactive”.

With `CCCCCCCCCCCCO`, the Potency result is “inactive”.

As for `NCCN`, the Potency entry was “inactive”.

Turning to `O=C(O)COCCN1CCN(C(c2ccccc2)c2ccc(Cl)cc2)CC1` (stereo not given), the Potency entry is “inactive”.

Take `CC/C(=C(/CC)c1ccc(O)cc1)c1ccc(O)cc1`: the Potency result was “inactive”.

For `CCCCCC=O`, the Potency entry was “inactive”.

For the compound `C=CC(=O)OCCCC`, the Potency entry was “inactive”.

`O=[Se](O)O`: the Potency result was “inactive”.

With `C1CN(SSN2CCOCC2)CCO1`, the Potency result was “inactive”.

In the case of `Cc1ccc(N)c([N+](=O)[O-])c1`, the Potency entry is “inactive”.

For the compound `C=CCOC(=O)C(=C)C`, the Potency result was “inactive”.

Regarding `Nc1ccc(O)c(N)c1`, the Potency result is “inactive”.

For `Cc1ccc(C)c(O)c1`, the Potency entry is “inactive”.

For `OC[C@@H](O)[C@@H](O[C@@H]1O[C@H](CO)[C@H](O)[C@H](O)[C@H]1O)[C@H](O)[C@@H](O)CO`, the Potency result was “inactive”.
